# In all, about 300,000 compounds went through this assay and about 3,200 (1.1%) were called active. The full list was thinned out, with actives kept by preference. Unmarked numbers belong to inactive results. Rule as the data show it: active = inhibition above about 75%; inconclusive = no clear call, values can overlap the other calls; inactive = below that; tested in HMLE shEcad cells.
# Assay: growth suppression of cancer stem-like cells – cell-based, luminescence, primary screen (AID 2717)
# Settings: cancer stem cell-like cells viability, at 7.5 µM, hits give high values
row,Structure (SMILES),inhibition
1,O=C1CC(c2ccccc2)=NN1c1ccc([N+](=O)[O-])cc1,101% (active)
2,CCN(CC(=O)Nc1c(F)cccc1F)C(=O)c1ccc(-c2ccc(C(C)=O)cc2)o1,-4.76%
3,Nc1nonc1-n1nnc(C(=O)N/N=C/c2ccccc2O)c1CN1CCCC1,62%
4,COc1ccc(-n2nnnc2-c2nc3ccccc3s2)cc1,10.3%
5,CC1(c2ccccc2)NC(=O)N(CC(=O)N2CC(=O)Nc3ccccc32)C1=O (stereo not drawn),-24.5%
6,COc1ccc(-c2c(C#Cc3ccsc3)c3cc(-c4ccc(CN5CCOCC5)cc4)ccc3n2C)cc1,31.2%
7,CCCc1cc(=O)[nH]c(SCC(=O)c2c(N)n(CC(C)C)c(=O)n(C)c2=O)n1,83.8% (active)
8,CCCCn1c(CCCNC(=O)CC)nc2ccccc21,-2.03%
9,O=C(COC(=O)c1cccnc1Cl)NC12CC3CC(CC(C3)C1)C2,-4.72%
10,O=S(=O)(Nc1ccc(OC(F)(F)F)cc1)c1cccc2nonc12,-7.85%
11,Cc1c(NC(=O)C(C)OC(=O)c2ccccc2O)c(=O)n(-c2ccccc2)n1C (stereo not drawn),-18.3%
12,COc1ccc2c(c1OC)C(=O)OC2Nc1nc(-c2ccccc2)cs1 (stereo not drawn),126% (active)
13,Cn1nnnc1SCC(=O)Nc1sccc1C(N)=O,-11.4%
14,COc1cc(OC)nc(S(C)(=O)=O)n1,2.64%
15,CC1(C)CC[C@@]2(C(=O)O)C(C1)C1=CCC3[C@@]4(C)CC[C@H](O)C(C)(C)C4CC[C@@]3(C)[C@]1(C)C[C@H]2O (stereo partly drawn),87.8% (active)
16,C[C@@H](CN1CCC[C@H]1CN1C(N)=NC[C@@H]1Cc1ccccc1)N1C[C@@H](Cc2ccccc2)N(CCCC2CCCC2)C1=N,1.15%
17,CN1CCN(C(=O)c2ccc(-c3ccc(Br)cc3)o2)CC1,44%
18,Cc1ccc(C(=O)Nc2nc3ccc(Cl)cc3s2)o1,18.8%
19,CC(C)=N/N=C1/NC(=O)C(Cc2ccccc2)S1 (stereo not drawn),-16.9%
20,COc1ccc(C(=O)N2CCN(c3ccc(C(C)=O)cc3F)CC2)cc1S(=O)(=O)NC1CC1,1.55%
21,COc1cc(NS(=O)(=O)c2ccc(N=Cc3c(C)[nH]n(-c4ccccc4)c3=O)cc2)nc(OC)n1,-7.07%

row,Structure (SMILES),inhibition
1,COc1ccc(-c2c(C#Cc3ccccc3)c3ccccc3n2C)cc1,3.8%
2,O=C(COC(=O)c1cccnc1Cl)Nc1ccc(S(=O)(=O)N2CCOCC2)cc1,1.63%
3,COC(=O)c1c(NC(=O)COc2ccc(Cl)cc2Cl)sc2c1CC(C)(C)NC2(C)C,103% (active)
4,O=C(c1ccccc1)N1N=C(c2ccccc2O)CC1c1ccc(Br)cc1 (stereo not drawn),8.94%
5,COc1ccc(NS(=O)(=O)c2cc(NC(=O)c3ccc(S(=O)(=O)N(C)C)cc3)ccc2N2CCOCC2)cc1,-5.14%
6,Cc1ccc(S(=O)(=O)N2CCN(C(=O)CN3C(=O)NC(C)(c4ccc(Cl)cc4)C3=O)CC2)c(C)c1 (stereo not drawn),3.13%
7,COc1cccc(NC(=O)CN2CCN(c3nc(-c4cccc(OC)c4)cs3)CC2)c1,2.49%
8,Cc1cccc(N(CC(=O)N=Nc2c(O)[nH]c3ccccc23)S(C)(=O)=O)c1C,-17.4%
9,OC(COc1cccc2ccccc12)CN1CCN(c2ccccn2)CC1 (stereo not drawn),-5.87%
10,O=C1NC(c2cccc(Cl)c2)Nc2ccccc21 (stereo not drawn),23%
11,O=C(CCNC(=O)c1ccccc1Cl)NN=Cc1ccco1,-8.03%
12,COc1ccccc1C(=O)COC(=O)COc1ccc(C#N)cc1,2.49%
13,COc1ccccc1-c1sc2ccccc2c1-c1ccc(Br)nc1,31.6%
14,CC(C)(C)OC(=O)C[C@@H]1C/C=C\C[C@@H](CC(=O)N[C@H](CO)Cc2ccccc2)C(=O)NCCOC1=O,-6.88%
15,CCC(=O)/C(=C(/O)c1ccccc1)c1nc2ccccc2[nH]1,-8.67%
16,CCN(C[C@H]1N[C@@](CC)(C(=O)OC)[C@H]2C(=O)N(C)C(=O)[C@@H]12)C(=O)Nc1ccc(F)cc1,-20.7%
17,O=C(CNC(=O)c1n[nH]c2ccccc12)Nc1cc(Cl)ccc1Cl,5.44%
18,CCCC(=O)Nc1nc2ccc(NC(=O)c3cccnc3)cc2s1,47.6%
19,C/C(N)=C(/C#N)C(=O)COC(=O)c1cc(-c2cccc(Br)c2)nc2ccccc12,21.7%
20,Cc1nn(C)c(C)c1NS(=O)(=O)c1ccc(OC(F)(F)F)cc1,1.58%
21,Cc1cc(C)cc(OCC(=O)Nc2ccc(N3CCOCC3)cc2N2CCOCC2)c1,6.1%

row,Structure (SMILES),inhibition
1,CC(C)(c1ccccc1)c1ccc(OCCN2CCCC2)cc1,91.2% (active)
2,CC1(C)C=Cc2c(ccc3c2OC[C@@H](c2ccc(O)cc2O)C3)O1,90% (active)
3,N#CCc1ccc(OC(=O)c2cccnc2)cc1,9.72%
4,Cc1ccc(CCC(=O)Nc2ncc(Cc3cc(Cl)ccc3Cl)s2)o1,86.2% (active)
5,O=C(Cn1cnc2c(OCc3ccccc3)ncnc21)NCCCn1ccnc1,-10.9%
6,COc1cccc(CNC(=O)CCCC(=O)Nc2cccc([N+](=O)[O-])c2)c1,-9.18%
7,O=C(OCC(=O)N1CCCCCC1)c1ccc(Br)c(S(=O)(=O)N2CCOCC2)c1,-10.2%
8,Clc1cccc(CN2COc3c(cc(Cl)c4cccnc34)C2)c1,118% (active)
9,CCc1nc2sc(C(=O)O)c(N)c2c2c1CCCC2,5.22%
10,CCCCNc1c(-c2cccc(Sc3ccc(OC)cc3)c2)nc2ccccn12,78% (active)
11,CNC(=O)C(=O)N/N=C/c1ccccn1,-9.33%
12,COc1ccccc1OCc1nc2ccccc2s1,5.53%
13,CC1(C)Cc2ccccc2/C(=C/C(=O)c2ccccc2)N1,78.5% (active)
14,CCn1nccc1C(=O)Nc1ccc(Cl)c(Cl)c1,6.24%
15,COc1cc(/C=C/C(=O)OCC(=O)NCCCc2ccccc2)ccc1O,14.6%
16,COc1ccc(/C=C/C(=O)Nc2ccc(C34CC5CC(CC(O)(C5)C3)C4)cc2)cc1OC,91% (active)
17,Clc1cccc(N=C2NN=C(c3ccc4c(c3)OCCO4)CS2)c1,17.2%
18,CCCCCCCCCCOC(=O)Cn1c(COc2ccc(C)cc2)[n+](C)c2ccccc21,124% (active)
19,CCN(C[C@H]1N[C@@](CC)(C(=O)OC)[C@H]2C(=O)N(Cc3ccccc3)C(=O)[C@@H]12)S(=O)(=O)c1ccc(C(F)(F)F)cc1,44.8%
20,Cc1nc2ccccc2nc1N/N=C/c1ccc(O)cc1O,63.2%
21,CN=C(Nc1cccc(S(=O)(=O)N2CCOCC2)c1)c1ccccc1,-5.3%

row,Structure (SMILES),inhibition
1,Cc1cc(C)nc(S/C=C/C(=O)c2ccccc2)n1,49.1%
2,CC(=O)c1ccc(OCCN2CCOCC2)cc1,-15.6%
3,Cc1ccc2c(c1)c1ncn(CCC3=CCCCC3)c(=O)c1n2C,79.2% (active)
4,Cc1nnc(N/N=C/C2CC=CCC2)[nH]c1=O (stereo not drawn),9.52%
5,COc1cccc(CC(=O)OCC(=O)NCc2ccc3c(c2)OCO3)c1,-4.31%
6,Cc1ccc(S(=O)(=O)N2[C@@H](c3cccc4ccccc34)C(C(=O)O)=C[C@H]2C(C)(C)C)cc1,11.1%
7,O=C1COc2ccc(C(=O)COC(=O)CCOc3ccccc3)cc2N1,0.0702%
8,C[C@H]1CN([C@@H](C)CO)C(=O)Cc2cc(NC(=O)Cc3ccccc3)ccc2O[C@H]1CN(C)S(=O)(=O)c1cccs1,-17%
9,O=C(COC(=O)CSc1ccccc1)Nc1ccc(F)cc1F,-0.0328%
10,CC1(C)Cc2ccccc2-c2[nH]c(=S)[nH]c(=O)c21,0.325%
11,c1ccc(-c2ccc(OCCN3CCOCC3)cc2)cc1,5.72%
12,CCCc1cc(-c2nc(-c3ccc(C)cc3)cs2)ccn1,101% (active)
13,O=C(CSc1ccc(-c2ccc(Br)cc2)nn1)NCC1CCCO1 (stereo not drawn),1.96%
14,COc1cc(OC)cc(-c2c(C#Cc3ccsc3)c3cc(-c4ccc(OC)cc4F)ccc3n2C)c1,0.462%
15,CC1CN(C(=O)c2ccc([N+](=O)[O-])s2)CC(C)O1 (stereo not drawn),0.926%
16,O=C1c2ccccc2NC(c2ccc(-c3cccc(Cl)c3)o2)N1O (stereo not drawn),85.5% (active)
17,O=C1OC[C@@H]2CCCN2C(=O)[C@H](CC(=O)N(CCO)Cc2ccccc2)C/C=C\CC[C@@H]1Cc1ccc(F)cc1,-11.9%
18,COc1ccc(Nc2ncnc3sc(-c4ccccc4)cc23)c(OC)c1,38.3%
19,COc1ccc2[nH]cc(/C=C(/C#N)S(=O)(=O)c3ccccc3)c2c1,12.3%
20,Cc1ccc(C(=O)O)cc1NC(=O)c1ccc(Cn2nc(C)c(Cl)c2C)o1,-28.7%
